PubChem BioAssay (NCI)
“And” between values parts separate entries of the source, which are not always exact repeats. Equal entries are not always repeated. The panel holds about 83,000 compounds, 20% with a hit somewhere; the sample as a whole holds those more often.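 Note: values are percent growth. 100 is the growth of untreated cells, values between 100 and 0 indicate rising inhibition; between -100 and 0 indicates cell death.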 The source made the active and inactive calls. Rule for the calls: active = growth percent below 10; inactive = the rest.

What was measured:
Assay in all cases: NCI-60 one-dose screen, 48 h (100 = growth as untreated, 0 = no growth, -100 = all killed)
Conditions in all cases: 10 µM unless noted
HCT-15 colon = test system: HCT-15 colon
SNB-75 CNS = test system: SNB-75 CNS
SNB-19 CNS = test system: SNB-19 CNS
U251 CNS = test system: U251 CNS
PC-3 prostate = test system: PC-3 prostate
SK-MEL-5 melanoma = test system: SK-MEL-5 melanoma
UACC-62 melanoma = test system: UACC-62 melanoma
LOX IMVI melanoma = test system: LOX IMVI melanoma
SK-MEL-28 melanoma = test system: SK-MEL-28 melanoma
HT29 colon = test system: HT29 colon

Measured: growth

N=C(N=C(N)N)N1CCOCC1
inactive: HCT-15 colon 101% and 94.5% | SNB-75 CNS 90.5% and 89.8% | SNB-19 CNS 110% and 99.1% | U251 CNS 101% and 103% | PC-3 prostate 93.7% and 94.5% | SK-MEL-5 melanoma 96.1% and 98% | UACC-62 melanoma 105% and 100% | LOX IMVI melanoma 102% and 93.2% | SK-MEL-28 melanoma 99.5% and 103%

COc1ccc(/C=N/NC(N)=S)cc1
inactive: HCT-15 colon 106% | SNB-75 CNS 87.7% | SNB-19 CNS 100% | U251 CNS 96.7% | PC-3 prostate 86.9% | SK-MEL-5 melanoma 104% | UACC-62 melanoma 101% | LOX IMVI melanoma 95.8% | SK-MEL-28 melanoma 112%

CN(C)c1ccc(C(=N)c2ccc(N(C)C)cc2)cc1
inactive: HCT-15 colon 23.5% and 20.9% | SNB-19 CNS 41.1% and 38.3% | U251 CNS 16.6% and 17.1% | PC-3 prostate 66% and 47.3% | UACC-62 melanoma 31.4% and 31.8% | LOX IMVI melanoma 28.9% and 33.9% | SK-MEL-28 melanoma 44% and 36%
active: SNB-75 CNS -30.8% and 8.36%

COC(=O)c1nc(=S)[nH]c(C(=O)OC)c1C(=O)c1ccccc1
inactive: HCT-15 colon 103% | SNB-75 CNS 86.6% | U251 CNS 105% | PC-3 prostate 91.2% | SK-MEL-5 melanoma 103% | UACC-62 melanoma 92.6% | LOX IMVI melanoma 94.2% | SK-MEL-28 melanoma 105%

CCN(CC)C(CC(=O)c1ccccc1)C(=O)c1ccccc1 (stereo not drawn)
inactive: HCT-15 colon 64.6% | U251 CNS 93.7% | PC-3 prostate 101% | SK-MEL-5 melanoma 94.5% | UACC-62 melanoma 99.7% | LOX IMVI melanoma 88.6% | SK-MEL-28 melanoma 118%

Cn1c(-c2ccccc2)cc(=O)cc1-c1ccccc1
inactive: HCT-15 colon 22.7% | SNB-75 CNS 119% | SNB-19 CNS 89% | U251 CNS 82.7% | PC-3 prostate 67.1% | SK-MEL-5 melanoma 95.3% | UACC-62 melanoma 81.5% | LOX IMVI melanoma 73.2% | SK-MEL-28 melanoma 118%

Cc1ccc(C(=O)c2ccc(C)cc2)cc1
inactive: HCT-15 colon 99.8% and 102% | SNB-75 CNS 86.4% and 99.5% | SNB-19 CNS 86.9% and 105% | U251 CNS 94.1% and 105% | PC-3 prostate 95.8% and 92.5% | SK-MEL-5 melanoma 95.6% and 100% | UACC-62 melanoma 92.7% and 101% | LOX IMVI melanoma 100% and 90.4% | SK-MEL-28 melanoma 111% and 106%

Cc1cc2nc3ccc(=[N+](C)C)cc-3sc2cc1N
inactive: SNB-75 CNS 88.2% and 22.1%
-31.9% (active) and 23.3% (inactive): UACC-62 melanoma
active: HCT-15 colon 8.48% and 7.46% | SNB-19 CNS -17.2% and -4.45% | U251 CNS 1.01% and -31% | PC-3 prostate -1.87% and -5.43% | LOX IMVI melanoma -19.1% and -29.2%
-9.76% (active) and 20.1% (inactive): SK-MEL-28 melanoma

O=C1Cc2ccccc2C(=O)N1
inactive: HCT-15 colon 99.2% | SNB-75 CNS 96.1% | SNB-19 CNS 106% | U251 CNS 86.1% | PC-3 prostate 95.2% | SK-MEL-5 melanoma 106% | UACC-62 melanoma 92.2% | LOX IMVI melanoma 42.1% | SK-MEL-28 melanoma 106%

COc1ccc(CCN=Cc2ccc(Cl)cc2)cc1OC
inactive: HCT-15 colon 106% | SNB-75 CNS 127% | SNB-19 CNS 101% | U251 CNS 105% | PC-3 prostate 116% | SK-MEL-5 melanoma 107% | UACC-62 melanoma 107% | LOX IMVI melanoma 95.8% | SK-MEL-28 melanoma 121%

CC1=CC(=O)c2cccc(NC3=NCCO3)c21
inactive: HCT-15 colon 102% | SNB-19 CNS 104% | U251 CNS 99.5% | PC-3 prostate 89.1% | SK-MEL-5 melanoma 98.2% | UACC-62 melanoma 87.8% | LOX IMVI melanoma 98.4% | SK-MEL-28 melanoma 108%

Cc1onc(-c2c(F)cccc2Cl)c1-c1ncc(-c2ccc(Cl)cc2)o1
25.4% (inactive) and 6.61% (active): SK-MEL-5 melanoma
inactive: HCT-15 colon 29.5% and 16.4% | SNB-19 CNS 80.7% and 40% | U251 CNS 41.1% | PC-3 prostate 31% and 34.5% | UACC-62 melanoma 29.7% and 32.2% | LOX IMVI melanoma 12.5% | SK-MEL-28 melanoma 68.8% and 50.2%

CCOC(=O)C1=CC(=O)CC(C)(C)O1
inactive: HCT-15 colon 101% and 103% | SNB-75 CNS 116% | SNB-19 CNS 104% and 109% | U251 CNS 104% and 99.9% | PC-3 prostate 88.7% and 105% | SK-MEL-5 melanoma 112% | UACC-62 melanoma 104% and 106% | LOX IMVI melanoma 103% and 107% | SK-MEL-28 melanoma 119% and 120%

CC1(CO)CCCC1NCCNC1CCCC1(C)CO (stereo not drawn)
inactive: HCT-15 colon 96.8% and 99% | SNB-75 CNS 84.7% and 97.9% | SNB-19 CNS 102% and 103% | U251 CNS 106% | PC-3 prostate 90.9% and 95% | SK-MEL-5 melanoma 99.7% and 101% | UACC-62 melanoma 99% and 102% | LOX IMVI melanoma 98.8% | SK-MEL-28 melanoma 104% and 108%

Nc1ccccc1SC(CC(=O)c1ccccc1)c1cccc([N+](=O)[O-])c1 (stereo not drawn)
inactive: HCT-15 colon 66.3% and 49.4% | SNB-19 CNS 89.8% | U251 CNS 57.5% and 61.1% | PC-3 prostate 75% and 71.6% | SK-MEL-5 melanoma 96.3% | UACC-62 melanoma 85.5% and 94% | LOX IMVI melanoma 33.5% and 10.9% | SK-MEL-28 melanoma 96% and 102%

CCCCCc1cc[n+](CC(=O)c2ccccc2)cc1
inactive: HCT-15 colon 99.4% and 103% | HT29 colon 99.7% and 105% | U251 CNS 103% and 105% | PC-3 prostate 85.6% and 91.1% | SK-MEL-5 melanoma 96% and 89.5% | UACC-62 melanoma 98.7% and 101% | LOX IMVI melanoma 93.8% and 98.6% | SK-MEL-28 melanoma 128% and 109%

Cc1cc(Cl)nc(Nc2ccccc2)n1
inactive: HCT-15 colon 97.4% | SNB-75 CNS 96.2% | SNB-19 CNS 103% | U251 CNS 98.7% | PC-3 prostate 96.8% | SK-MEL-5 melanoma 97.2% | UACC-62 melanoma 90.2% | LOX IMVI melanoma 97% | SK-MEL-28 melanoma 109%

C/C(=C\c1ccccc1)C(O)C(=O)c1nc2ccc([N+](=O)[O-])cc2[nH]c1=O (stereo not drawn)
inactive: HCT-15 colon 100% | SNB-75 CNS 88.6% | SNB-19 CNS 85.5% | U251 CNS 83.2% | PC-3 prostate 79.7% | SK-MEL-5 melanoma 82.6% | UACC-62 melanoma 72.3% | LOX IMVI melanoma 75.9% | SK-MEL-28 melanoma 112%

CC1(C)CC(=O)NC1=O
inactive: HCT-15 colon 110% | SNB-75 CNS 82% | SNB-19 CNS 101% | U251 CNS 101% | PC-3 prostate 104% | SK-MEL-5 melanoma 100% | UACC-62 melanoma 99.6% | LOX IMVI melanoma 95.9% | SK-MEL-28 melanoma 105%

S=c1nn[nH]n1C1CCCCC1
inactive: HCT-15 colon 115% | HT29 colon 116% | U251 CNS 102% | PC-3 prostate 101% | UACC-62 melanoma 113% | LOX IMVI melanoma 111% | SK-MEL-28 melanoma 117%

C(=N\OCCc1ccccc1)/c1ccccn1
inactive: HCT-15 colon 95% and 104% | SNB-75 CNS 117% and 86.2% | SNB-19 CNS 108% and 103% | U251 CNS 103% and 92.2% | PC-3 prostate 112% and 104% | SK-MEL-5 melanoma 113% and 111% | UACC-62 melanoma 110% and 107% | LOX IMVI melanoma 122% and 101% | SK-MEL-28 melanoma 114% and 112%

COc1ccc2oc3c(ccc[n+]3C)c(=O)c2c1
inactive: HCT-15 colon 100% | SNB-75 CNS 100% | SNB-19 CNS 97.9% | U251 CNS 93.6% | PC-3 prostate 93.1% | SK-MEL-5 melanoma 99.4% | UACC-62 melanoma 92.6% | LOX IMVI melanoma 99.9% | SK-MEL-28 melanoma 103%

NCCCCCC(=O)O
inactive: HCT-15 colon 103% [middle of 4 runs] | SNB-75 CNS 93.6% [middle of 4 runs] | SNB-19 CNS 103% [middle of 4 runs] | U251 CNS 107% and 104% and 91.4% | PC-3 prostate 106% [middle of 4 runs] | SK-MEL-5 melanoma 108% and 109% and 110% | UACC-62 melanoma 112% [middle of 4 runs] | LOX IMVI melanoma 100% [middle of 4 runs] | SK-MEL-28 melanoma 112% and 109% and 119%

O=C(Nc1ccccc1)OCC(CN1CCCCC1)OC(=O)Nc1ccccc1 (stereo not drawn)
inactive: HCT-15 colon 84.9% and 99.5% | SNB-75 CNS 56.4% and 80.6% | SNB-19 CNS 90.9% and 92.8% | U251 CNS 67.7% and 91.1% | PC-3 prostate 75.5% | UACC-62 melanoma 80.7% and 101% | LOX IMVI melanoma 76.7% and 95.2% | SK-MEL-28 melanoma 91.5% and 105%

CCN(C)c1ccccc1
inactive: HCT-15 colon 101% | SNB-75 CNS 79.2% | SNB-19 CNS 106% | U251 CNS 99% | PC-3 prostate 95.8% | SK-MEL-5 melanoma 100% | UACC-62 melanoma 103% | LOX IMVI melanoma 98.4% | SK-MEL-28 melanoma 105%
